Assay results reported in PubChem BioAssay (Tox21).
Inconclusive results are not listed. Entries that show only a call come without a potency. The source made the active and inactive calls. Unless noted, calls follow the shape of the dose curve; as a rule, active = well fitted curve in the direction sought with a large enough effect in the repeat runs; inconclusive = weak or mixed curves; inactive = no such curve, though single readings can be large; an effect the other way counts as inactive or inconclusive.

Experiments:
[1] = qHTS assay to identify small molecule agonists of the peroxisome proliferator-activated receptor delta (PPARd) signaling pathway - cell viability counter screen (AID 743211); also: nearly all actives have a fitted effect of over 55% in size
How it was run: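 Read-out: CellTiter-Glo luminescence, 30 min RT, measured in the same wells as the beta-lactamase reporter. Cells: GeneBLAzer PPAR delta UAS-bla HEK293H, 3000 cells/well, compound exposure 17 h at 37C.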

[2] = biological target: Peroxisome proliferator-activated receptor delta (Homo sapiens) (UniProt Q03181); assay: qHTS assay to identify small molecule agonists of the peroxisome proliferator-activated receptor delta (PPARd) signaling pathway (AID 743212; calls by dose curve)
Sequence of Peroxisome proliferator-activated receptor delta (Homo sapiens) (Q03181 whole entry, looked up): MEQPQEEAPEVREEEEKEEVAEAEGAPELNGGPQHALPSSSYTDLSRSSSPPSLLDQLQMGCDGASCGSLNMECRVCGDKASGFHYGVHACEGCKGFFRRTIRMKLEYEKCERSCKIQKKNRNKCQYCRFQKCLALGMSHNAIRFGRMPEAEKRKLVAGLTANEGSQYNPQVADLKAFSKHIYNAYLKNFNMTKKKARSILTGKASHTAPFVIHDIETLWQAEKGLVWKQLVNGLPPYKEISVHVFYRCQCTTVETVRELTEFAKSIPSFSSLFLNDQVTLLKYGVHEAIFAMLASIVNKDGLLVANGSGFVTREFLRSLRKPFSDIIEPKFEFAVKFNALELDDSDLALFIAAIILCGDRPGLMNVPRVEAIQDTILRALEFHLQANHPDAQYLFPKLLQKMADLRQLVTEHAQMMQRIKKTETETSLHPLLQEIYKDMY
How it was run: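 HEK293H PPARd-bla cells; 5 h preincubation 37 C/5% CO2; compound (DMSO) 37 C; LiveBLAzer B/G FRET substrate 2 h RT; fluorescence intensity.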

[3] = biological target: Peroxisome proliferator-activated receptor delta (Homo sapiens) (UniProt Q03181); assay: qHTS assay to identify small molecule antagonists of the peroxisome proliferator-activated receptor delta (PPARd) signaling pathway (AID 743215; active = well fitted inhibition curve with a large enough effect in the signal ratio in the repeat runs, not every such curve was filed as active; the % refers to the signal ratio; also: series mostly up to about 62 µM)
How it was run: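 Read-out is beta-lactamase FRET fluorescence, measured 2 h after substrate addition at room temperature. Beforehand, UAS-bla HEK293H cells carrying the PPARd reporter were exposed to compounds with L165041 at 300 nM final for 17 h at 37 C.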

[4] = qHTS assay to identify small molecule antagonists of the farnesoid-X-receptor (FXR) signaling pathway - cell viability counter screen (AID 743221; active = well fitted cell-killing curve with a large enough effect in the repeat runs, not every such curve was filed as active; also: nearly all actives have a fitted effect of over 50% in size)
How it was run: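 HEK 293T FXR-bla cells, 5 h pre-incubation; compound + CDCA 50 uM final, 16 h, 37 C; beta-lactamase FRET read first, then CellTiter-Glo luminescence, 30 min RT.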

[5] = qHTS assay to identify small molecule agonists of the vitamin D receptor (VDR) signaling pathway - cell viability counter screen (AID 743224); also: series mostly up to about 63 µM; nearly all actives have a fitted effect of over 50% in size
How it was run: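 Luminescence from CellTiter-Glo, read after 30 min at room temperature, reports viability of VDR-bla cells treated with compounds for 16 h at 37C in the wells used for the beta-lactamase FRET read.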

[6] = qHTS assay to identify small molecule antagonists of the vitamin D receptor (VDR) signaling pathway - cell viability counter screen (AID 743225); also: nearly all actives have a fitted effect of over 50% in size
How it was run: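 Viability counter screen run in the same wells as the beta-lactamase reporter assay: HEK 293T VDR-UAS-bla cells, 16 h compound exposure at 37C with 3 nM (final) 1-alpha,25-dihydroxyvitamin D3. CellTiter-Glo luminescence, 30 min, room temperature.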

[7] = qHTS assay to identify small molecule agonists of the NFkB signaling pathway (AID 1159509; active = well fitted curve in the direction sought with a large enough effect in the signal ratio in the repeat runs, not every such curve was filed as active; the % refers to the signal ratio; also: series mostly up to about 61 µM)
How it was run: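 NFkB-bla ME-180 cells carry a beta-lactamase reporter under an NF-kB response element. They were plated overnight, then exposed to compounds for 5 h at 37 C. Read-out is LiveBLAzer FRET after 1.5 hr at room temperature (405 nm excitation; 460/530 nm emission).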

[8] = qHTS assay to identify small molecule agonists of the NFkB signaling pathway - cell viability counter screen (AID 1159515; calls by dose curve; also: series mostly up to about 61 µM; nearly all actives have a fitted effect of over 55% in size)
How it was run: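 Luminescence from CellTiter-Glo (30 min, room temperature) gives viability, measured in the same wells as the beta-lactamase reporter read. Cells were NFkB-bla ME-180, 2,000 per well, treated 5 hr with compounds.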

[9] = qHTS assay to identify small molecule agonists of the endoplasmic reticulum stress response signaling pathway (AID 1159516; active = well fitted activation curve with a large enough effect in the signal ratio in the repeat runs, not every such curve was filed as active; the % refers to the signal ratio)
How it was run: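 Read-out is beta-lactamase cleavage of a FRET substrate (405 nm excitation; 460 and 530 nm emissions) in ESRE-bla HeLa cells after a 5 hr compound exposure at 37 C. Substrate incubation ran 2 hr at room temperature.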

[10] = qHTS assay to identify small molecule agonists of the endoplasmic reticulum stress response signaling pathway - cell viability counter screen (AID 1159517; calls by dose curve;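 also: HeLa cells carrying an ER stress response element beta-lactamase reporter; series mostly up to about 61 µM; nearly all actives have a fitted effect of over 50% in size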)
How it was run: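 HeLa cells carrying an ESRE-driven beta-lactamase reporter receive compound for 5 hr at 37 C. Cell viability is then gauged with CellTiter-Glo by luminescence, 30 min at room temperature.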

[11] = biological target: Nuclear receptor ROR-gamma (Homo sapiens) (UniProt P51449); assay: qHTS assay to identify small molecule antagonists of the retinoid-related orphan receptor gamma (ROR-gamma) signaling pathway (AID 1159521; also: nearly all actives have a fitted effect of over 50% in size; also: potency is read from the fitted curve at half-maximal effect)
How it was run: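 Luminescence readout (ONE-Glo, 30 min RT) after 16 h doxycycline induction; loss of signal scored as antagonism. CHO cells with TET-inducible RORγ and RORE-LUC reporter; compounds added 2 h before 1 uM final doxycycline.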

[12] = qHTS assay to identify small molecule agonists of the AP-1 signaling pathway - cell viability counter screen (AID 1159525; calls by dose curve; also: nearly all actives have a fitted effect of over 55% in size)
How it was run: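 Luminescent ATP readout (Cell Titer Glo, 30 min RT), normalised to DMSO and tetra n-octyl ammonium bromide controls. Cells were ME-180 AP-1-bla in 0.5% dialyzed FBS Opti-MEM, with a 5 h, 37 °C compound exposure.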

[13] = qHTS assay to identify small molecule agonists of the AP-1 signaling pathway (AID 1159526; calls by dose curve)
[14] = qHTS assay to identify small molecule antagonists of the peroxisome proliferator-activated receptor delta (PPARd) signaling pathway - cell viability counter screen (AID 743213); also: nearly all actives have a fitted effect of over 50% in size
How it was run: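 Agonist-stimulated (L165041, 300 nM final) HEK293H PPARd UAS-bla cells are exposed to compounds for 17 h at 37 C, and ATP-based luminescence (CellTiter-Glo) from the same wells reports cytotoxicity.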

[15] = qHTS assay to identify small molecule agonists of the farnesoid-X-receptor (FXR) signaling pathway - cell viability counter screen (AID 743218); also: nearly all actives have a fitted effect of over 45% in size
How it was run: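 HEK 293T FXR-bla cells; 5 h pre-incubation, 16 h compound exposure at 37 C; LiveBLAzer substrate 2 h RT, then CellTiter-Glo 30 min RT, luminescence.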

[16] = qHTS assay to identify small molecule antagonists of the retinoid-related orphan receptor gamma (ROR-gamma) signaling pathway - cell viability counter screen (AID 1159520); also: nearly all actives have a fitted effect of over 50% in size
How it was run: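 Cytotoxicity was read from cellular ATP (CellTiter-Glo luminescence) after 16 hr at 37 C with 1 uM doxycycline induction. The inducer was added 2 hr after compound transfer to Tet-on ROR gamma CHO cells.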

[17] = biological target: Bile acid receptor (Homo sapiens) (UniProt Q96RI1); assay: qHTS assay to identify small molecule agonists of the farnesoid-X-receptor (FXR) signaling pathway (AID 743220; active = well fitted activation curve with a large enough effect in the signal ratio in the repeat runs, not every such curve was filed as active; the % refers to the signal ratio)
Sequence of Bile acid receptor (Homo sapiens) (Q96RI1 whole entry, looked up): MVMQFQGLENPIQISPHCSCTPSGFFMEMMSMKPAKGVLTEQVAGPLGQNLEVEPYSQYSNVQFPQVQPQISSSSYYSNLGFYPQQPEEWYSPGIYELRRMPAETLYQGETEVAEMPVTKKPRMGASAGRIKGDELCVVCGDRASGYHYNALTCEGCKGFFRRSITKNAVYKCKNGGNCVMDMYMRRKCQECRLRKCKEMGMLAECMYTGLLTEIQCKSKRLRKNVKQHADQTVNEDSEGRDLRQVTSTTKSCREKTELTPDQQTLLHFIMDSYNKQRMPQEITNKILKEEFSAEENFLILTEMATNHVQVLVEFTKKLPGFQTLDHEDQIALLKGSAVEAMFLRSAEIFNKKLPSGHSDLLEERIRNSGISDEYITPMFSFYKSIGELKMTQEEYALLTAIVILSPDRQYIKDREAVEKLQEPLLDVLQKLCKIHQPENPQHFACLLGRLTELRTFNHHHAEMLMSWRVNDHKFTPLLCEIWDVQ
How it was run: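 Beta-lactamase reporter under UAS control in GeneBLAzer FXR HEK 293T cells (5000/well) measured with LiveBLAzer FRET substrate after 2 h at room temperature. Compound exposure lasted 16 h at 37C.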

[18] = biological target: Vitamin D3 receptor (Homo sapiens) (UniProt P11473); assay: qHTS assay to identify small molecule antagonists of the vitamin D receptor (VDR) signaling pathway (AID 743223; active = well fitted inhibition curve with a large enough effect in the signal ratio in the repeat runs, not every such curve was filed as active; the % refers to the signal ratio)
Sequence of Vitamin D3 receptor (Homo sapiens) (P11473 whole entry, looked up): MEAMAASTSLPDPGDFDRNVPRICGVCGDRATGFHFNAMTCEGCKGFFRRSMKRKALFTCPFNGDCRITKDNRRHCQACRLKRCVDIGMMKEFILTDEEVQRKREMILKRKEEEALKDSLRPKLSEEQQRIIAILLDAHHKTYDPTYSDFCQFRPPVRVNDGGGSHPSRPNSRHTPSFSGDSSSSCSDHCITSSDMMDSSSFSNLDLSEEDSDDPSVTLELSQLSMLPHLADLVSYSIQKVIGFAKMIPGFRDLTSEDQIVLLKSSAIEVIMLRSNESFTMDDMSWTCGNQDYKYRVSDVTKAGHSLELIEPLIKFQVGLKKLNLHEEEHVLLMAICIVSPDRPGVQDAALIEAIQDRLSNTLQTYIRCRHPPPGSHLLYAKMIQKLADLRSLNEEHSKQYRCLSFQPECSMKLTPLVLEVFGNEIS
How it was run: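 Beta-lactamase reporter read-out: FRET substrate fluorescence after 2 h at room temperature, following 16 h exposure of VDR-bla cells to test compound plus 3 nM (final) 1alpha,25-dihydroxyvitamin D3 agonist at 37C.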

[19] = biological target: Bile acid receptor (Homo sapiens) (UniProt Q96RI1); assay: qHTS assay to identify small molecule antagonists of the farnesoid-X-receptor (FXR) signaling pathway (AID 743217; active = well fitted inhibition curve with a large enough effect in the signal ratio in the repeat runs, not every such curve was filed as active; the % refers to the signal ratio)
How it was run: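 HEK 293T FXR-UAS-bla, 5000 cells/well; compound + CDCA 50 uM final; 16 h, 37 °C; B/G FRET substrate 2 h RT; fluorescence.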

[20] = biological target: Vitamin D3 receptor (Homo sapiens) (UniProt P11473); assay: qHTS assay to identify small molecule agonists of the vitamin D receptor (VDR) signaling pathway (AID 743222; calls by dose curve)
How it was run: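 VDR-bla cells, 2,000/well; 4 h preincubation 37C; cpd (DMSO) 16 h; LiveBLAzer B/G substrate 2 h RT; fluorescence intensity read.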

Compound	Potency [1]	Potency [2]	Potency [3]	Potency [4]	Potency [5]	Potency [6]	outcome [7]	outcome [8]	outcome [9]	outcome [10]	Potency [11]	outcome [12]	outcome [13]	Potency [14]	Potency [15]	Potency [16]	Potency [17]	outcome [18]	Potency [19]	outcome [20]
CCCCCCCCCCCCCCC[C@H](O)[C@@H](N)CO	inactive	inactive	inactive	inactive	inactive	inactive	inactive	inactive	inactive	inactive	inactive	inactive	inactive							
CCC1(C)CC(=O)NC1=O (configuration not stated)	inactive		inactive	inactive	inactive	inactive	inactive	inactive	inactive	inactive			inactive	inactive	inactive	inactive				
Cc1ccc(S)cc1	inactive		inactive	inactive	inactive	inactive	inactive	inactive	inactive	inactive	inactive	inactive	inactive	inactive	inactive					
CC(COc1ccc(C(C)(C)C)cc1)OS(=O)OCCCl (configuration not stated)	inactive	inactive	inactive	inactive	inactive	inactive	inactive	inactive	inactive	inactive	24.5 µM (active)	inactive	inactive	inactive	inactive		inactive	inactive		
NC(=O)N(O)[C@@H]1C=C[C@H](Oc2cccc(Oc3ccc(F)cc3)c2)C1	inactive		inactive	inactive	inactive	inactive	inactive	inactive	inactive	inactive	inactive	inactive		inactive			inactive	inactive	inactive	
NC(=O)Nc1ccc(Cl)cc1	inactive	inactive		inactive	inactive	inactive	inactive	inactive	inactive	inactive			inactive	inactive	inactive	inactive		inactive		inactive
CCCCCCOC(=O)C(C)C	inactive	inactive	inactive	inactive	inactive	inactive	inactive	inactive	inactive	inactive	inactive	inactive	inactive	inactive	inactive		inactive	inactive	inactive	inactive
c1cc[c]([Bi]([c]2ccccc2)[c]2ccccc2)cc1	inactive	inactive		inactive	inactive	inactive	inactive	inactive	inactive	inactive	30.6 µM (active)	inactive		inactive	inactive					inactive
NC(=O)N(O)[C@@H]1COc2cc(OCc3ccccc3)ccc21	inactive	inactive	inactive	inactive	inactive	inactive	inactive	inactive	inactive	inactive	inactive	inactive		inactive	inactive		inactive	inactive	inactive	
CC(C)C(OC(=O)c1ccccc1)C(C)(C)COC(=O)c1ccccc1 (configuration not stated)	inactive	inactive	inactive	inactive		inactive	inactive	inactive	inactive	inactive			inactive	inactive	inactive	inactive		inactive		
Cn1c(=O)c2c(ncn2CC(=O)O)n(C)c1=O	inactive			inactive	inactive	inactive	inactive	inactive	inactive	inactive			inactive	inactive	inactive	inactive		inactive		inactive
C/C(=N/NC(=O)c1ccncc1)C(=O)O	inactive		inactive	inactive	inactive		inactive	inactive	inactive	inactive			inactive	inactive	inactive	inactive		inactive		inactive
CCOC(=N)CC(=O)OCC		inactive	inactive	inactive	inactive	inactive	inactive	inactive	inactive	inactive			inactive	inactive	inactive	inactive				
CC(C)(CCl)c1ccccc1	inactive		inactive	inactive		inactive	inactive	inactive	inactive	inactive	inactive	inactive	inactive	inactive	inactive		inactive	inactive	inactive	inactive
CC[C@H](NC(=O)c1cc(F)ccc1NS(=O)(=O)c1cccc2cccnc12)c1ccccc1	inactive	inactive		inactive	inactive	inactive	inactive	inactive	inactive	inactive	10.3 µM (active)	inactive			inactive		inactive	inactive		
CO[C@@]12[C@H](COC(N)=O)C3=C(C(=O)C(C)=C(N)C3=O)N1C[C@@H]1N[C@@H]12	inactive	inactive		inactive		inactive	inactive	inactive	inactive	inactive	inactive	inactive	inactive	inactive	inactive		inactive			
CCOC(=O)CC(=O)C(=O)OCC	inactive	inactive		inactive	inactive		inactive	inactive	inactive	inactive			inactive	inactive	inactive	inactive	inactive		inactive	inactive
